Bioassay records from PubChem BioAssay.
Pol beta inh = qHTS Assay for Inhibitors of DNA Polymerase Beta; P06746; Pol beta primer extension/strand displacement, fluorescence kinetic; Potency, µM (titrated, usually from 114 µM), most hits filed as inhibitors; hit rate 1.3% among 340,000; AID 485314, 2010
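Enzyme-only controls used 10 nM Pol beta; buffer lacking enzyme served as negative control. Compound preincubated 15 min, then 50 nM substrate added; 0 and 10 min reads at room temperature.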
PI4K2A block = qHTS for small molecular inhibitors of PI4K2A. Phosphatidylinositol 4-kinase type 2-alpha (Homo sapiens), Q9BTU6. purified PI4K2A, ADP-Glo luminescence, 1 h; stronger effect = lower value. activity change, negative = inhibition, % at 76.9 µM. hit rate 0.13% among 420,000. AID 1346378, 2018; in the data active = activity change below about -50%; inconclusive = mostly about -30% to -49%
Target sequence (Q9BTU6 whole entry, looked up): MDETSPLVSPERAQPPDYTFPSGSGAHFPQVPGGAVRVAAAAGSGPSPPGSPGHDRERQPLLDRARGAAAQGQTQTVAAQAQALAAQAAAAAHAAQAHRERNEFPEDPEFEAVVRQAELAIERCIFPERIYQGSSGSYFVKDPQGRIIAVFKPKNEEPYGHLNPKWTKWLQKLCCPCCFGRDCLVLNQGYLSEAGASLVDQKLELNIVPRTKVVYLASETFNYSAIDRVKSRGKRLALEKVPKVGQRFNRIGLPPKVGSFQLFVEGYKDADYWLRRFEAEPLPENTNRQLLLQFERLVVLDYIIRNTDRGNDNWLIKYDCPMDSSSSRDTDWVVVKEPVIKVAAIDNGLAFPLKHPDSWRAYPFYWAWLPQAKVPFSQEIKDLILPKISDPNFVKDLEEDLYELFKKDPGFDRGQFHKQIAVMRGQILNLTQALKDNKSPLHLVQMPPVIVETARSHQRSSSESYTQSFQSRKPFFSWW
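In this quantitative HTS, ADP production by PI4K2A was quantified luminescently after 1 h at ambient temperature; 100 microM adenosine served as plate-quality control.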
PI5P4Ka inh = qHTS for Inhibitors of phosphatidylinositol 5-phosphate 4-kinase (PI5P4K); AID 652105, 2013; Phosphatidylinositol 5-phosphate 4-kinase type-2 alpha (Homo sapiens), P48426; hit rate 1.2% among 330,000; PI5P4Kalpha enzyme, ADP-Glo luminescence, 60 min; stronger effect = lower value; max response, %; active = max response of -50% or lower; inconclusive = between -30% and -50%; inactive = -30% or higher; also: value at the top dose of about 77 µM
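Single end-point luminescence (ADP-Glo) quantified ADP from PI5P4Kalpha turnover; ATP 5 microM final, 1 h at RT, 0.1% CHAPS and 0.28 mM EGTA in HEPES pH 7.4.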
POLK inh = qHTS for Inhibitors of Polymerase Kappa. Potency, µM (top dose mostly 107 µM), actives largely listed as inhibitors. DNA polymerase kappa (Homo sapiens), Q9UBT6. purified Pol kappa, fluorescent DNA synthesis assay, 10 min. hit rate 0.53% among 400,000
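Inhibition of 10 nM Pol kappa is measured by a fluorescent read-out at 0 and 10 min following addition of 50 nM substrate (final), with a 15-min room-temperature compound preincubation.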
POLH inh = qHTS for Inhibitors of Polymerase Eta. AID 588591, 2011. Potency, µM (doses to about 114 µM), hits mostly inhibitors. recombinant Pol eta, fluorescent DNA replication assay. hit rate 1.2% among 390,000. DNA polymerase eta (Homo sapiens), Q9Y253
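Pol eta (10 nM) was preincubated with compounds for 15 min at room temperature, after which fluorescent replication substrate (50 nM final) was added to start the reaction. Fluorescence was read kinetically at 0 and 10 min.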
POLI inh = qHTS for Inhibitors of Polymerase Iota | Pol iota fluorescent replication assay, 10 min | AID 588590, 2011 | hit rate 1% among 390,000 | DNA polymerase iota (Homo sapiens), Q9UNA4 | Potency, µM (highest dose often 115 µM), hits mostly inhibitors
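Pol iota at 10 nM preincubated 15 min with compounds at room temperature; reaction started with fluorescent substrate, 50 nM final. Fluorescence read kinetically at 0 and 10 min; buffer-only wells as negative control.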
Hits are given with their value; n = inactive; u = inconclusive; x = no result given. Compounds with a hit are over-represented: about 2.8% of the library has one in this group of screens. Unless noted, calls follow the shape of the dose curve; as a rule, active = well fitted inhibition curve with a large enough effect; inconclusive = small, poorly fitted or top-dose-only effect, or another doubt; inactive = no such curve, though single readings can be large or run the other way.

SMILES | Pol beta inh | PI4K2A block | PI5P4Ka inh | POLK inh | POLH inh | POLI inh
COc1ccc(CCNC(=O)c2cnn3c2NC(=C2CC2)C=C3C(F)F)cc1OC | x | x | x | n | x | n
O=C(Cc1cccc2ccccc12)N/N=C/c1ccc(OC(=O)/C=C/c2ccco2)cc1 | 10µM | n | u | u | u | u
CN1CCN(C(=O)CN(c2ccccc2)S(=O)(=O)N(C)C)CC1 | n | n | n | n | n | n
CCOc1ccc(/C=C/c2ccc3ccccc3[n+]2C)cc1OCC | x | x | x | 45µM | x | u
COc1ccc(C2=C(C)C(N3CCN(C(=O)c4ccco4)CC3)=NS2(=O)=O)cc1 | 50.1µM | n | n | n | n | u
O=C(CCN1C(=O)/C(=C/c2ccccc2Cl)SC1=S)Nc1ccccc1C(=O)O | u | n | n | n | 79.4µM | u
CCC(=O)Nc1cccc(C(=O)/C=C/c2cc(Br)ccc2OC)c1 | n | n | n | n | u | 56µM
Cc1ccc(Cl)cc1NC(=O)Cn1c(=O)n(CCC(=O)NCc2ccc3c(c2)OCO3)c(=O)c2sccc21 | 14.1µM | n | x | n | n | n
O=C(NC1=C(NC2CCS(=O)(=O)C2)C(=O)c2ccccc2C1=O)c1ccccc1 (stereo not drawn) | u | n | u | n | 79µM | 35µM
Nc1nc(SCC(=O)c2ccc(F)cc2)n[nH]1 | n | n | -55 | n | u | n
COc1ccc(-c2cn3c(n2)sc2cc(C(=O)NCCC4=CCCCC4)ccc23)cc1 | n | n | x | n | n | n
CC(=O)c1cc2ccccc2s1 | x | n | x | x | x | x
Cc1cccc(N2CCN(C(=O)Cn3c(-c4cccs4)cc4ccccc43)CC2)c1C | n | n | x | n | n | n
CN(C)CCNc1cc(N2CCN(C)CC2)ncn1 | x | x | x | n | x | n
CCOc1ccc(-c2cc(C)n3nc(C(=O)Nc4cc(Cl)ccc4O)cc3n2)cc1 | 7.08µM | n | x | n | u | 79.4µM
COc1cccc(C(=O)Oc2ccc(/C=N/Nc3ccc(C(=O)O)cc3)cc2OC)c1 | n | n | n | n | n | n
O=c1c2c([N+](=O)[O-])cc([N+](=O)[O-])cc2sn1-c1ccc(Br)cc1 | n | n | -85 | n | n | n
O=C(CN1C(=O)S/C(=C/c2ccncc2)C1=O)N1CCOCC1 | n | n | n | n | n | n
Cc1ccc(-c2cc(-c3ccccc3)nc(NN)n2)cc1 | n | n | n | n | n | n
CCOC(=O)C1CCN(c2cc3c(cc2NC(=O)c2ccc(OC)c(OC)c2)n(C)c(=O)n3C)CC1 | n | n | n | n | 50µM | n
[S-]c1nnc(-c2ccc(Br)cc2)n1-c1ccccc1.[Zn+2] | n | n | n | n | n | 2.82µM
Cc1ccc(C)c(NS(=O)(=O)c2ccc3[nH]c(=O)oc3c2)c1 | 32µM | n | u | u | 32µM | u
Cc1cccc(C(=O)OCC(=O)N2CC(C)OC(C)C2)c1C (stereo not drawn) | n | n | n | n | n | n
NC(=NCc1ccc2c(c1)OCO2)NC(=O)c1ccccc1 | n | n | n | n | 79µM | n
CCN(CC)S(=O)(=O)c1ccc(OC)c(NC(=O)/C=C/c2ccco2)c1 | n | n | n | n | 79µM | u
SMILES | Pol beta inh | PI4K2A block | PI5P4Ka inh | POLK inh | POLH inh | POLI inh
Cc1cc(=O)oc2ccc(OCC(=O)NCc3ccco3)cc12 | n | n | n | n | n | n
CCOC(=O)C1=C(CS(=O)(=O)c2ccc(F)cc2)NC(=O)NC1c1cc(OC)c(O)c(OC)c1 (stereo not drawn) | n | n | n | n | n | n
O=C(Nc1cccc2ccccc12)c1csc(COCCO)n1 | x | n | n | x | x | x
COC(=O)C1=C(C(=O)OC)[C@]2([C@@H]3C/C=C\CN[C@@H](Cc4ccccc4)C(=O)N3Cc3ccccc3)C=C[C@H]1O2 | x | x | x | n | x | n
CC(C)C[C@@H](CN1CCC[C@@H]1CN1C(=S)NC[C@@H]1Cc1ccc(O)cc1)N1C[C@H](Cc2ccccc2)N(CCc2ccccc2)C1=S | x | n | n | x | x | x
CC1=NN(c2ccc(C(=O)O)cc2)C(=O)CC1 | u | n | n | n | n | n
O=C(NC1CCCCN(Cc2cccc(Cl)c2)C1=O)c1ccc(COc2ccccc2)cc1 (stereo not drawn) | x | n | x | x | x | x
CCc1cccc(CC)c1-n1c(SCC(=O)N2CCCc3ccccc32)nc(O)cc1=O | x | n | n | 44.7µM | n | u
COc1ccc(Nc2cc(C)nc3c(C)c(C)ccc23)cc1 | n | n | x | n | n | n
COc1ccc(/C=N/Nc2cc(C)nc3ccccc23)cc1 | 79µM | n | n | n | u | u
O=C(C[n+]1cccc2ccccc21)c1ccc([N+](=O)[O-])cc1 | n | n | -65 | n | n | n
CC(=O)N(C1=C(Cl)C(=O)c2ccccc2C1=O)C1CCCCC1 | n | n | -87 | n | n | u
OCCn1c(CSc2nnc(-c3ccco3)n2-c2ccccc2)nc2ccc(Cl)cc21 | 20µM | n | n | n | u | u
CC(=O)Nc1ccc(/C=C/c2ccccn2)cc1 | x | x | x | n | x | n
CC(=O)n1cc(N(C(=O)CCl)c2ccc(C)cc2)c2ccccc21 | n | n | n | n | 31.6µM | n
O=C(CC1c2ccccc2Oc2ccccc21)Nc1ccccc1C(F)(F)F | n | n | n | n | n | n
Cc1ccc(NC(=O)CSc2nc(-c3ccc(C(C)(C)C)cc3)nc3cc(=O)[nH]n23)cc1C | u | n | x | n | n | n
C(=Nc1cccnc1)c1ccnc2ccccc12 | x | x | x | n | x | n
CCCCCc1c2c(cc(O)c1C(=O)O)OC(=O)c1c(cc(OC)cc1C(=O)CCCC)O2 | 50µM | n | u | u | 79µM | u
COc1ccc(/C=N/NC(=O)c2cccc(C(=O)N/N=C/c3ccc(OC)c(OC)c3)n2)cc1OC | n | n | n | n | n | n
O=C(Nc1ccc(Oc2ccccc2)cc1)C1CCCN1S(=O)(=O)c1cccc2cccnc12 (stereo not drawn) | x | n | x | x | x | x
O=C(N/N=C/c1ccco1)c1cccc(S(=O)(=O)Nc2ccccc2Cl)c1 | 22µM | n | n | u | 20µM | 45µM
O=C1ON=C(c2ccccc2)/C1=C/c1ccc(OS(=O)(=O)c2ccccc2)cc1 | n | n | -69.0 | n | u | n
CCC(=O)N1CCc2cc(S(=O)(=O)NC(Cc3ccccc3)C(=O)Nc3cccc(OC)c3)ccc21 (stereo not drawn) | n | n | x | n | n | n
COc1ccccc1NC(=O)c1cc2ccc3cccnc3c2[nH]1 | n | n | x | n | n | n
COc1cccc(C(=O)NCC(=O)OCc2cc(=O)n3c(C)csc3n2)c1 | n | n | x | n | n | n
